Reference: PubChem BioAssay (NCI)
Compounds without any hit were thinned out: in the full panel of roughly 79,000, 15% have a hit. A number with no mark means an inactive call. No stated cut-off is given here; in the data, active means growth inhibition above about 70%; inactive means the rest.

Experiment: NCI Yeast Anticancer Drug Screen. Data for the rad50 strain (AID 155);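 further: 0% = growth of vehicle-only cultures of the same strain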
Details: S. cerevisiae rad50 strain growth inhibition; at 50.0 µM; stronger effect = higher value
Experimental: Growth inhibition of yeast strains with defined genetic alterations is measured as a screen for potential anti-cancer activity. Selected strains with alterations in DNA damage repair or cell cycle control were exposed to compounds and growth inhibition was measured relative to vehicle treated controls. The strain used in this assay is rad50

Which growth inhibition does the source give for `CC(C)(C)NC(NC(C)(C)C)=C(C(Cl)=C(Cl)Cl)[N+](=O)[O-]` here?
The growth inhibition was -2.1%.

For `CC(C)CCCC(C)[C@H]1CC[C@H]2[C@@H]3CC[C@H]4C[C@@H](CCC=C(c5cc(Cl)c(O)c(C(=O)OC(C)C)c5)c5cc(Cl)c(O)c(C(=O)OC(C)C)c5)CC[C@]4(C)[C@H]3CC[C@]12C` (stereo not given in full), which growth inhibition is on record?
The growth inhibition was 17.7%.

Which growth inhibition does the source give for `N#CC(N)(C(=O)C(=O)NCCCNC(=O)C(=O)C(N)(C#N)c1ccc(Cl)cc1)c1ccc(Cl)cc1` (stereo not given) here?
The growth inhibition was -37%.

For `CCOC1CCC(C(=O)CC)C(C#N)(C#N)C1(C#N)C#N` (stereo not given), which growth inhibition is on record?
The growth inhibition was 22.6%.

Which growth inhibition does the source give for `CC(=O)Nc1cccc(N=NN(C)C)c1` here?
The growth inhibition was 14.2%.

With `C=CCCC1CC(OCC)OC(CCC=C)O1` (stereo not given) as the compound, how does the growth inhibition read?
The growth inhibition was 16.9%.

Which growth inhibition does the source give for `c1ccc(N=C2CCCCCC2)cc1` here?
The growth inhibition was -1.85%.

For `COc1cc(C(=O)O)c(O)c(OC)c1OC`, which growth inhibition is on record?
The growth inhibition was 0.2%.

With `CCCCOc1cc2c(cc1C(C)c1ccccc1)OCO2` (stereo not given) as the compound, how does the growth inhibition read?
Its growth inhibition is -0.35%.

Which growth inhibition does the source give for `CNC(=O)NCCCC(NC(C)=O)C(=O)NCc1ccccc1` (stereo not given) here?
The growth inhibition was -19%.

With `NC(=S)N/N=C1\C(=O)N(CCc2ccccc2)C(=O)C1C(=O)NCCc1ccccc1` (stereo not given) as the compound, how does the growth inhibition read?
Its growth inhibition is -16.4%.

For `CC(COc1ccc(Cl)cc1)OS(=O)(=O)CCCl` (stereo not given), which growth inhibition is on record?
The growth inhibition was 14.3%.

For `CO[C@@]12CC(=O)/C(=C(O)\C=C\c3ccccc3)C(=O)[C@]1(OC)Cc1ccccc1O2`, which growth inhibition is on record?
Its growth inhibition is 35.1%.

Which growth inhibition does the source give for `CC(=O)OCC1OC(n2c(O)c(/C=C3\C=Nc4ccccc43)sc2=S)C(OC(C)=O)C(OC(C)=O)C1OC(C)=O` (stereo not given) here?
The growth inhibition was 20.4%.

With `CCCOC(=O)CCCC1=NC2=CC=CC3=NC(C)=NC(=N1)N23` as the compound, how does the growth inhibition read?
Its growth inhibition is -10.3%.

With `c1ccc(-c2nnc3nn4c(-c5ccccc5)cnnc4c3c2-c2ccccc2)cc1` as the compound, how does the growth inhibition read?
The growth inhibition was -0.05%.

Which growth inhibition does the source give for `CC(C)(C)OC(=O)NC(CCCCNC(=O)OCc1ccccc1)C(=O)NCCNc1ccc(NCCNC(=O)C(CCCCNC(=O)OCc2ccccc2)NC(=O)OC(C)(C)C)c2c1C(=O)c1ccccc1C2=O` (stereo not given) here?
The growth inhibition was -3.7%.

With `Cc1ccc(CSC(=S)NNc2ccccc2)cc1C` as the compound, how does the growth inhibition read?
Its growth inhibition is -28.6%.

For `Cc1ccc(S(=O)(=O)N2CCN(S(=O)(=O)c3ccc(C)cc3)CCN(S(=O)(=O)c3ccc(C)cc3)Cc3cc(Br)c(Br)cc3CN(S(=O)(=O)c3ccc(C)cc3)CC2)cc1`, which growth inhibition is on record?
The growth inhibition was -24.1%.

Which growth inhibition does the source give for `O=C(O)/C=C/C(=O)Nc1ccc2c(c1)-c1ccccc1C2=O` here?
Its growth inhibition is 15.9%.

Which growth inhibition does the source give for `CCOC(=O)C(=O)Nc1ccc2cc(OC)ccc2c1C#N` here?
The growth inhibition was 13.8%.

Which growth inhibition does the source give for `N#Cc1c(NC(=S)NC(=O)c2ccccc2)nc2c(c1-c1ccccc1)CCCC2` here?
Its growth inhibition is 28%.

Which growth inhibition does the source give for `O=C(COc1ccc(Cl)c(Cl)c1)Nc1ccc(C(=O)CCl)cc1` here?
The growth inhibition was 6%.

With `COc1cc2c(cc1C1=NC(C)(C)CO1)OCO2` as the compound, how does the growth inhibition read?
Its growth inhibition is -7.35%.

Which growth inhibition does the source give for `CC1(C)CC(C)(OC(=O)c2ccccc2)N=N1` (stereo not given) here?
The growth inhibition was 14.6%.

Which growth inhibition does the source give for `C1=C(N2CCOCC2)CCC(N2CCOCC2)=C1` here?
The growth inhibition was -2.85%.

With `O=C(O)CCC(=O)c1ccc2c3c(cccc13)CC2` as the compound, how does the growth inhibition read?
The growth inhibition was 22.6%.

For `COc1ccccc1-c1coc2c(ccc3oc(C(C)C)cc32)c1=O`, which growth inhibition is on record?
Its growth inhibition is -19.2%.

Which growth inhibition does the source give for `O=C1C2CSCN2C(=O)C2CSCN12` (stereo not given) here?
Its growth inhibition is 5%.

With `CC(C)C(C(=O)O)N1C(=O)c2ccccc2C1=O` (stereo not given) as the compound, how does the growth inhibition read?
Its growth inhibition is -16.2%.

With `COC(=O)/C=C/C(=N/N(C)c1ccccc1)c1ccccc1` as the compound, how does the growth inhibition read?
Its growth inhibition is 3.35%.

Which growth inhibition does the source give for `Cc1sc2nc3n(c(=O)c2c1C)N=CN(c1ccc(F)cc1)C3` here?
Its growth inhibition is 0.85%.

With `O=c1cnn(C2OC(C(O)CO)C(O)C2O)c(=O)[nH]1` (stereo not given) as the compound, how does the growth inhibition read?
The growth inhibition was -6.9%.

Which growth inhibition does the source give for `CCc1ccc2c(c1)CCC(=O)O2` here?
Its growth inhibition is 0.5%.

With `COc1ccc(N2C=Nn3c(nc4sc5c(c4c3=O)CCCC5)C2)cc1` as the compound, how does the growth inhibition read?
Its growth inhibition is 9.55%.

Which growth inhibition does the source give for `C=CCc1cc(OC)c2c(c1)C(OC)CC(c1ccc(OC)c(OC)c1)O2` (stereo not given) here?
Its growth inhibition is -3.7%.

Which growth inhibition does the source give for `CC(=O)OCC1OC(Cl)C(OC(=O)C(Cl)(Cl)Cl)C(OC(C)=O)C1OC(C)=O` (stereo not given) here?
The growth inhibition was 2.8%.

With `O=c1c2ccccc2ncn1C1OC(CO)C(O)C1O` (stereo not given) as the compound, how does the growth inhibition read?
Its growth inhibition is 17.6%.

Which growth inhibition does the source give for `O=C(CCl)Nc1cc(Cl)c(Cl)cc1Cl` here?
The growth inhibition was 32.4%.

With `c1ccc2c(c1)OP1(=NP3(=NP4(=NP5(=N1)Oc1ccccc1-c1ccccc1O5)Oc1ccccc1-c1ccccc1O4)Oc1ccccc1-c1ccccc1O3)Oc1ccccc1-2` as the compound, how does the growth inhibition read?
The growth inhibition was 7.8%.
